Experimental data reported in PubChem BioAssay (NCATS).
Results filed as inconclusive are left out. Entries that show only a call come without a potency. The source made the active and inactive calls. Unless noted, calls follow the shape of the dose curve; as a rule, active = well fitted curve in the direction sought with a large enough effect; inconclusive = small, poorly fitted or top-dose-only effect, or another doubt; inactive = no such curve, though single readings can be large; an effect the other way counts as inactive or inconclusive.

What was measured:
[1] = Quantitative High-Throughput drug screen in 47 multiple myeloma cell lines against the NCATS MIPE library collection: RPMI8226_ATCC cell viability assay (AID 1919871); also: nearly all actives have a fitted effect of over 30% in size
Summary of the method: (§1)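 Plated at 500 cells per well, myeloma lines received MIPE 4.0 compounds by pin tool. Following 48 h culture at 37 °C, CellTiter-Glo luminescence gave viability relative to DMSO and media-only controls.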

[2] = Quantitative High-Throughput drug screen in 47 multiple myeloma cell lines against the NCATS MIPE library collection: OPM2_DSMZ cell viability assay (AID 1919872); also: nearly all actives have a fitted effect of over 30% in size
Summary of the method: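 We plated 500 myeloma cells per well, pinned in MIPE 4.0 compounds, and incubated for 48 hours at 37C. ATP was then quantified with CellTiter-Glo, with DMSO and media-only wells defining 100% and 0%.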

[3] = Quantitative High-Throughput drug screen in 47 multiple myeloma cell lines against the NCATS MIPE library collection: KMS28BM_JCRB cell viability assay (AID 1919874); also: nearly all actives have a fitted effect of over 35% in size
Summary of the method: as §1

[4] = qHTS for identification of novel therapeutic agents for treatment of microphthalmiaassociated transcription factor (MiT) renal cell carcinoma (RCC) (AID 1963991); details: CellTiter-Glo, 48 h, stronger effect = lower value
Summary of the method: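 Three TFE3-fusion RCC lines (UOK109, UOK124, UOK145), 500 cells/well in complete medium, were treated with MIPE 4.0 compounds for 48 hours at 37 C. Viability was by CellTiter-Glo luminescence, normalized to DMSO (100%) and empty wells (0%); curves fitted over 11 concentrations.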

[5] = Quantitative High-Throughput drug screen in 47 multiple myeloma cell lines against the NCATS MIPE library collection: PE2_PLB cell viability assay (AID 1919869); also: nearly all actives have a fitted effect of over 35% in size; also: potency is read from the fitted curve at half-maximal effect
Summary of the method: as §1

[6] = Quantitative High-Throughput drug screen in 47 multiple myeloma cell lines against the NCATS MIPE library collection: PCM6_Riken cell viability assay (AID 1919870); also: nearly all actives have a fitted effect of over 30% in size
Summary of the method: as §1

[7] = Quantitative High-Throughput drug screen in 47 multiple myeloma cell lines against the NCATS MIPE library collection: KMS11_JCRBsus cell viability assay (AID 1919873); also: nearly all actives have a fitted effect of over 50% in size
Summary of the method: as §1

[8] = qHTS drug screen for cell cycle checkpoint inhibitors in PARPi-resistant BRCA-mutant ovarian cancer cell lines. (AID 1963452; calls by dose curve); details: PEO1/OlaR viability, CellTiter-Glo luminescence, 96 h, stronger effect = lower value
Summary of the method: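 PEO1, PEO4 and PEO1/OlaR ovarian cancer cells, 600 per well, exposed 96 h at 37C to a dilution series. Viability read by CellTiter-Glo luminescence, normalized to DMSO and empty wells; activity summarized as Z-AUC.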

[9] = qHTS profiling for inhibitors of Plasmodium falciparum proliferation (AID 504749); also: nearly all actives have a fitted effect of over 60% in size; details: P. falciparum in erythrocytes, SYBR Green DNA, 72 h, at 28.7 µM (top of the series)
Summary of the method: (§2)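 Three-day growth assay of blood-stage parasites in erythrocytes (0.3% parasitemia, 2.5% hematocrit) at 37 C, 5% CO2, quantified by SYBR Green DNA staining after overnight detergent lysis.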

[10] = test system: 3D7; test: as above; details: P. falciparum in erythrocytes, SYBR Green DNA, 72 h; series mostly up to 28.7 µM
Summary of the method: as §2

[11] = test system: AA1029; test: as above; details: P. falciparum in erythrocytes, SYBR Green DNA, 72 h; series mostly up to 28.7 µM
Summary of the method: as §2

[12] = test system: AS120; test: as above; details: P. falciparum in erythrocytes, SYBR Green DNA, 72 h; series mostly up to 28.7 µM
Summary of the method: as §2

[13] = test system: ATS189; test: as above; details: P. falciparum in erythrocytes, SYBR Green DNA, 72 h; series mostly up to 28.7 µM
Summary of the method: as §2

[14] = test system: ATS95; test: as above; details: P. falciparum in erythrocytes, SYBR Green DNA, 72 h; series mostly up to 28.7 µM
Summary of the method: as §2

[15] = test system: C2A; test: as above; details: P. falciparum in erythrocytes, SYBR Green DNA, 72 h; series mostly up to 28.7 µM
Summary of the method: as §2

[16] = test system: CP185; test: as above; details: P. falciparum in erythrocytes, SYBR Green DNA, 72 h; series mostly up to 28.7 µM
Summary of the method: as §2

[17] = test system: CP191; test: as above; details: P. falciparum in erythrocytes, SYBR Green DNA, 72 h; series mostly up to 28.7 µM
Summary of the method: as §2

[18] = measured here: PEO1 parental Z-AUC

Clc1cccc(-c2nnnn2Cc2cccnc2)c1Cl
Potency [1]: inactive | Potency [2]: inactive | Potency [3]: inactive | z-score ([4]; TFE3-RCC UOK109 viability, measured here: UOK109 Z-AUC): 0.93 | z-score ([4]; TFE3-RCC viability, measured here: UOK124 Z-AUC): 0.545 | z-score ([4]; TFE3-RCC viability, measured here: UOK145 Z-AUC): 0.374

COc1c(N2C[C@@H]3CCCN[C@H]3C2)c(F)cc2c(=O)c(C(=O)O)cn(C3CC3)c12
Potency [5]: inactive | Potency [6]: inactive | Potency [1]: inactive | Potency [7]: inactive | Potency [3]: inactive | Z-AUC [8]: 0.687 (inactive) | Z-AUC [8, 18]: 0.58 | Z-AUC ([8]; measured here: PEO4 Z-AUC): 1.15 | activity, negative = inhibition ([9]; parasite line A): -20.4% (inactive) | activity, negative = inhibition ([9]; parasite line B): -3.01% (inactive) | Potency [10]: inactive | Potency [11]: inactive | Potency [12]: inactive | Potency [13]: inactive | Potency [14]: inactive | Potency [15]: inactive | Potency [16]: inactive | Potency [17]: inactive

COc1ccc2c(OCc3nnc4ccc(-c5ccccc5)nn34)ccnc2c1
Potency [5]: 1870 nM (active) | Potency [6]: inactive | Potency [1]: inactive | Potency [2]: inactive | Potency [7]: inactive | Potency [3]: inactive | Z-AUC [8]: -0.0998 (inactive) | Z-AUC [8, 18]: 0.23 | Z-AUC ([8]; measured here: PEO4 Z-AUC): 0.516

CC(=O)OCCN1C(=O)c2c(C)nc3ccc(S(=O)(=O)N4CCOCC4)cc3c2C1=O
Potency [5]: inactive | Potency [6]: inactive | Potency [1]: inactive | Potency [2]: inactive | Potency [7]: inactive | Potency [3]: inactive | Z-AUC [8]: 1.23 (inactive) | Z-AUC [8, 18]: 1.34 | Z-AUC ([8]; measured here: PEO4 Z-AUC): 1.26

CC(C)Nc1cc(C(F)(F)F)cc2nc(NC(=O)c3cccnc3)nn12
Potency [5]: inactive | Potency [6]: inactive | Potency [3]: inactive | Z-AUC [8]: 0.923 (inactive) | Z-AUC [8, 18]: 0.905 | Z-AUC ([8]; measured here: PEO4 Z-AUC): 1.12
